From PubChem BioAssay (NCI)
This is part of a sample that, as a whole, favours compounds with a hit. Of some 83,000 tested, about 20% had one in any assay.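 Growth was measured after 48 h exposure to one concentration of compound in 96-well plates. Values under 10 count as active.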 Unmarked numbers belong to inactive results. Activity calls are given as the source filed them.

What follows are compounds tested on A549/ATCC NSCLC (assay: NCI-60 one-dose screen, 48 h (100 = growth as untreated, 0 = no growth, -100 = all killed)). Details: 10 µM unless noted.
In the case of C#CCOc1ccc2ncnc(Nc3cccc(NC(=O)C=C)c3)c2c1, the growth is reported as 56.4%. Nc1ncnc2c1N=C(c1ccc3c(c1)OCO3)CC(c1ccc([N+](=O)[O-])cc1)N2 (stereo not given) gave a growth of 58.7%. With CCCCN1C(=O)/C(=c2\sc3n(c2=O)C2C(NN=3)N(CC)C(=O)N2CC)c2ccccc21 (stereo not given) the growth was 7.06% (active). In the case of CCOC(=O)C1=NN(c2ccccc2)C(=O)/C1=C\N1C(=O)CC(=O)NC1=S, the growth is reported as 103%. O=C(N/N=C/c1ccc(F)cc1)c1ccc(C(F)(F)F)nc1Nc1cccc(C(F)(F)F)c1 was tested, and the growth was -10.9% (active). With Cc1ccc(-c2csc(NC(=O)CN3CCN(c4cc5c(cc4F)c(=O)c(C(=O)O)cn5C4CC4)CC3)n2)cc1 the growth was 3.47% (active). Work on Clc1ccc(Sc2cnc(-c3ccccc3)o2)cc1 yielded a growth of 92%. For COc1ccc(-c2cc(-c3ccc(Cl)cc3)c(C#N)c(=O)n2CCCCC(=O)Nc2ccccc2N)cc1, the growth was 43.8%. For C=C(C)[C@@H]1CC[C@]2(C(=O)O)CC[C@]3(C)[C@H](CC[C@@H]4[C@@]5(C)C[C@@H](Cc6cn(CCO[C@@H]7O[C@H](COC(C)=O)[C@H](OC(C)=O)[C@H](OC(C)=O)[C@H]7OC(C)=O)nn6)[C@H](O)C(C)(C)[C@@H]5CC[C@]43C)[C@@H]12, the growth was 61.8%. S=C1CCSC(=S)N1CCCN1C(=S)CCSC1=S showed a growth of 97.7%. O=C(COc1ccc(-c2nc3ccccc3[nH]2)cc1)N=Nc1c(O)[nH]c2ccc(Cl)cc12 gave a growth of 99%. Cc1ccc(/C=N/Nc2nc(Nc3ccccc3)nc(-n3nc(C)cc3C)n2)cc1 showed a growth of 26.2%. For O=[N+]([O-])c1ccc(N/N=C(/C(=N/Nc2ccc([N+](=O)[O-])cc2)c2ccccc2)c2ccccc2)cc1, the growth was 90.9%. CCOC(=O)c1c(NC(=O)c2ccc(C(C)C)cc2)sc2c(CN(C)C)c(O)ccc12 showed a growth of 77%. With C#Cc1ccc(NC(=O)c2ccc(/C=C/C(=O)c3nccn3C)cc2)cc1 the growth was -0.388% (active). In the case of O=C(NCCCCNC(=O)OCc1ccc2c(Cl)cc(Cl)c(O)c2n1)OCc1ccc2c(Cl)cc(Cl)c(O)c2n1, the growth is reported as 14.8%. With c1cc2[nH]ncc2cc1-c1nc2ccc3[nH]ncc3c2c2c1CCCC2 the growth was 5.84% (active). C[C@H](NC(=O)[C@@H](C)N)[C@H](Oc1ccc2c(cnn2-c2ccc(F)cc2)c1)c1ccc2c(c1)OCCO2 was tested, and the growth was 39.3%. CCN(CC)c1nc(SCc2ccccc2Cl)ncc1C gave a growth of 95%. Work on O=S(=O)(NCCCNc1nccc(-c2c(-c3ccc(F)c(O)c3)nc3occn23)n1)c1ccccc1 yielded a growth of 88.1%. In the case of O=C(NCc1ccccc1)Nc1ccccc1CNc1nc(Nc2ccc(OCCN3CCCC3)cc2)ncc1Cl, the growth is reported as 97.5%. Work on C=CCc1c2c(c(OC)c3ccoc13)C(=O)/C(=C/c1ccccc1OC)O2 yielded a growth of 60.2%. For COc1ccc(NC(=O)c2sc3nc(C)c(C(=O)/C=C/c4cccc(OC)c4)cc3c2N)cc1, the growth was 13.2%. Compound N#Cc1c(NC(=O)c2ccccc2)sc2c1CCC(=O)C2 has a growth of 52.7%. Work on CN(C)CCCn1c2c(c3ncccc3c1=O)C(=O)c1ccccc1-2 yielded a growth of 42%. CCOC(=O)Cn1c(O)c(N=Nc2ccc(S(N)(=O)=O)cc2)c2cc(Br)ccc21 gave a growth of 30.7%. Cc1nc(-c2ccccc2)cc2c(O)c(C(=O)NN)[nH]c(=O)c12 showed a growth of 102%. Compound O=C(Nn1c2c(sc1=Nc1ccccc1)C(=O)c1ccccc1C2=O)c1cc2ccc1CCc1ccc(cc1)CC2 has a growth of 64%. CNC(=O)c1c(NC(=O)c2ccc(C(F)(F)F)cc2)sc2c1CCC(=O)C2 was tested, and the growth was 13.7%. In the case of C#CCOc1cccc(Nc2ncnc3ccc(NC(=O)CCl)cc23)c1, the growth is reported as -38.6% (active). Compound CS(=O)(=O)Nc1cc(-c2ccc3ncnc(Nc4ccc5c(cnn5Cc5ccccn5)c4)c3c2)cnc1Cl has a growth of 89.2%. Oc1c(Cl)cc(Cl)cc1/C=N/Nc1nnc(N/N=C/c2cc(Cl)cc(Cl)c2O)c2ccccc12 showed a growth of 22.8%. CCn1cc(C(=O)N/N=C/c2cccs2)c(=O)c2cc(F)c(N3CCNC(C)C3)c(F)c21 (stereo not given) gave a growth of 44%. For O=C(NNC(=O)c1ccc(-n2cc(-c3ccccc3)nn2)cc1)Nc1ccccc1, the growth was 102%. With COc1ccc(CC(C#N)c2cc3ccccc3[nH]2)cc1 (stereo not given) the growth was 86.3%. O=C(c1ccc(Cl)cc1)N1CCN(c2ccnc3cc(Cl)ccc23)CC1 gave a growth of 87%. Compound CN1CCN(Cc2ccc3c(NNC(=O)c4ccccc4)nc4cc(F)ccc4n23)CC1 has a growth of 14.8%. In the case of c1ccc(CNc2c3ccccc3nc3ccccc23)cc1, the growth is reported as 28.5%. In the case of N#C/C(=C/c1ccc([N+](=O)[O-])cc1)n1nnc2cc(F)c(F)cc21, the growth is reported as 87.6%. In the case of O=C1CNC(c2ccccc2)C(c2ccccc2)N1 (stereo not given), the growth is reported as 93.5%.
